# Assay results from PubChem BioAssay (NCATS).
# Results filed as inconclusive are left out. Calls of active or inactive are those of the source. Unless noted, the call rests on the fitted dose curve; in most records, active means well fitted curve in the direction sought with a large enough effect; inconclusive means small, poorly fitted or top-dose-only effect, or another doubt; inactive means no such curve, though single readings can be large; an effect the other way counts as inactive or inconclusive.
# Legend:
# [1] = molecular target: Lysosomal acid glucosylceramidase (Homo sapiens) (UniProt P04062); assay: Glucocerebrosidase-p2 (AID 348; in the data active means potency below about 10 µM; further: potency means the concentration at half of the fitted maximal effect); settings: purified GBA, blue fluorogenic substrate, 40 min
# Procedure, shortened: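 Normal human glucocerebrosidase (0.2 nM) with blue fluorogenic substrate (80 uM final) in citrate/phosphate pH 5.9 with 10mM sodium taurocholate, 0.01% tween-20; 40 min RT, NaOH/glycine stop; fluorescence Ex 365/Em 440; AC50 from a titration from 0.6 nM upwards.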
# [2] = AP1 Signaling Pathway (AID 357; active means well fitted curve in either direction with a large enough effect, not every such curve was filed as active;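 further: ME-180 reporter cells stimulated with EGF at its EC50 level; on the % scale 0 is the no-effect control and ±100 the full control effect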); settings: ME-180 AP-1-bla reporter, EGF-induced, beta-lactamase ratio, 5 h; at 7.69 µM (top of the series) unless noted
# Procedure, shortened: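 Titration-series screen for positive or negative modulators of EC50 EGF-induced signaling in ME-180 cells carrying an AP-1-driven beta-lactamase reporter. After 5 hours at 37 degrees Celsius, CCF4 460nm/530nm emission ratio gave %Activity; AC50 values derived.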
# [3] = NFAT Signaling Pathway (AID 444; active means well fitted curve in either direction with a large enough effect, not every such curve was filed as active;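 further: carbachol stimulus at about its EC50 of 1 µM final; on the % scale 0 is the no-effect control and ±100 the full control effect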); settings: Jurkat NFAT-bla M1, carbachol, beta-lactamase ratio, 5 h; at 7.69 µM (top of the series) unless noted
# Procedure, shortened: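 Read-out: CCF4 FRET ratio (460 nm/530 nm) after 1 h RT dye loading, used for %activity and AC50 from titration series. Cells: Jurkat NFAT-β-lactamase/M1 line, treated with compound plus 1 uM carbachol for 5 h, 37 °C.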
# [4] = Stat Signaling Pathway (AID 446; active means well fitted curve in either direction with a large enough effect, not every such curve was filed as active;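 further: ME-180 cervical cancer cells given 40 pM IL-6 alongside compound; SIE-controlled beta-lactamase reporter measured as 460/530 nm FRET emission ratio; on the % scale 0 is the no-effect control and ±100 the full control effect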); settings: ME-180 (cervical carcinoma) SIE beta-lactamase reporter, IL-6 stimulated, 5 h; at 7.69 µM (top of the series) unless noted
# Procedure, shortened: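 Emission at 460 and 530 nm (excitation 405 nm) reports SIE-controlled beta-lactamase in ME-180 cells. Cells received compound with 40 pM IL-6 for 5 hrs at 37 C; data scaled between 300 pM IL-6 and 125 nM JAK-inhibitor controls.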
# [5] = molecular target: Glucocorticoid receptor (Homo sapiens) (UniProt P04150); assay: GR-GFP Redistribution (AID 450;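 active means compounds whose dose series gives a full or clear partial fitted curve of increased nuclear translocation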; further: potency means the concentration at half of the fitted maximal effect); settings: U2OS GR-GFP nuclear translocation, laser cytometry, 2 h
# [6] = molecular target: Glucocorticoid receptor (Homo sapiens) (UniProt P04150); assay: GR-EFC Redistribution (AID 451; calls by dose curve; further: potency means the concentration at half of the fitted maximal effect); settings: CHO-K1 GR-EFC translocation, beta-gal luminescence, 2 h
# Procedure, shortened: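 Translocation of GR-ED fusion to nuclear EA restores b-gal, read by luminescence after 1 h room-temperature detection. Engineered CHO-K1 biosensor cells, 1,000/well, exposed 2 h at 37 C to titrations up to 46 uM final.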
# [7] = molecular target: Mitogen-activated protein kinase 10 (Mus musculus) (UniProt Q61831); assay: JNK3 AlphaScreen Assay (AID 530; active means well fitted curve in either direction with a large enough effect, not every such curve was filed as active;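 further: kinase came from lysate of stimulated human HepG2 cells; signal reports phosphorylation of biotinylated GST-cJun 1-79 at Ser73 with 10 µM ATP; on the % scale 0 is the no-effect control and ±100 the full control effect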); settings: JNK3 lysate, c-Jun phosphorylation; series mostly up to 57.1 µM
# Procedure, shortened: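 qHTS titrations with 15 min compound pre-incubation before adding ATP (10 uM final). Read-out: AlphaScreen of Ser73-phosphorylated biotin-GST-cJun using HepG2 lysate JNK3 activated by IL-1β and TNFα.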
# [8] = qHTS Assay for Lipid Storage Modulators (AID 1519; calls by dose curve); settings: Drosophila S3 cells, BODIPY lipid droplet/cell ratio, laser cytometry, cells loaded with oleic acid; for activity change, negative = inhibition: at 57.5 µM (top of the series)
# Procedure, shortened: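 Cells seeded at 5,000 per well were treated with compounds over a concentration series and loaded with oleic acid (400 uM, as added). Lipid droplet fluorescence (488 nm excitation, 500-530 nm channel) was read by laser-scanning cytometry and normalized to 20 uM Triacsin C.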
# [9] = molecular target: Dual specificity protein kinase CLK4 (Homo sapiens) (UniProt Q9HAZ1); assay: qHTS Assay for Inhibitors of CDC-like Kinase 4 (Kinase-Glo Assay) (AID 1770); settings: recombinant Clk4, Kinase-Glo ATP depletion luminescence; series mostly up to 66.7 µM; further: nearly all actives have a fitted effect of over 65% in size; further: potency means the concentration at half of the fitted maximal effect
# Procedure, shortened: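 Inhibition was judged from remaining ATP, measured by Ultra-Glo luciferase bioluminescence after Clk4 (25 nM) had acted on RS peptide at 1 uM ATP for 4.5 hours, room temperature.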
# [10] = molecular target: Dual specificity protein kinase CLK4 (Homo sapiens) (UniProt Q9HAZ1); assay: qHTS Assay for Inhibitors of CDC-like Kinase 4 (ADP-Glo Assay) (AID 1771); settings: recombinant CLK4, ADP-Glo luminescence; series mostly up to 80 µM; further: nearly all actives have a fitted effect of over 70% in size; further: potency means the concentration at half of the fitted maximal effect
# Procedure, shortened: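 ADP production was read by ADP-Glo luminescence after residual ATP depletion, following 1 h room-temperature reaction of 25 nM Clk4, 1 uM ATP and 100 uM RS peptide with MgCl2, EGTA, DTT and Triton X-100.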
# [11] = molecular target: Dual specificity protein kinase CLK4 (Homo sapiens) (UniProt Q9HAZ1); assay: qHTS Assay for Inhibitors of CDC-like Kinase 4 (ADP-FP Assay) (AID 1795); settings: Transcreener ADP fluorescence polarization; series mostly up to 50 µM; further: nearly all actives have a fitted effect of over 60% in size; further: potency means the concentration at half of the fitted maximal effect
# Procedure, shortened: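 Inhibition of ADP formation by 6.25 nM Clk4 is measured using 1 uM ATP and 100 uM RS repeat peptide over one hour. Produced ADP displaces a fluorescent tracer from antibody, lowering polarization.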
# [12] = molecular target: Ubiquitin carboxyl-terminal hydrolase 1 (Homo sapiens) (UniProt O94782); assay: Inhibitors of USP1/UAF1: Pilot qHTS (AID 504865); settings: purified USP1/UAF1, Ub-rhodamine cleavage fluorescence; series mostly up to 54.9 µM;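 further: rhodamine fluorescence freed from ubiquitin-rhodamine substrate followed over time; top concentration of the series differs between compounds; on the % scale 0 is the no-effect control and ±100 the full control effect; nearly all actives have a fitted effect of over 35% in size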
# Procedure, shortened: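 Kinetic fluorescence assay: 1nM USP1/UAF1, 15 min compound preincubation, then 150nM Ub-Rho; 480/540 nm.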
# [13] = Primary qHTS for small molecule stabilizers of the endoplasmic reticulum resident proteome: Secreted ER Calcium Modulated Protein (SERCaMP) assay (AID 1508630); settings: SH-SY5Y GLuc-SERCaMP (Gaussia luciferase released on ER calcium loss) secretion, thapsigargin, luminescence; series mostly up to 38.4 µM; further: on the % scale 0 is the no-effect control and ±100 the full control effect
# Procedure, shortened: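 The SH-SY5Y reporter protocol was run at 3 concentrations up to 38.3 uM (primary) or 11 concentrations (follow-up): 16 h compound, 100 nM thapsigargin for 4 h, then extracellular luciferase luminescence.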
# [14] = molecular target: 3',5'-cyclic-AMP phosphodiesterase 4B (Homo sapiens) (UniProt Q07343); assay: qHTS Assay for Inhibitors of PDE-IV (AID 607; active means well fitted activation curve with a large enough effect in the main read-out, with a control signal flat, not every such curve was filed as active; further: % of control where 0% means no effect); settings: HEK293 ACTOne CNG channel cells, membrane potential fluorescence; series mostly up to 22.9 µM
# Procedure, shortened: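 The readout is membrane depolarisation from a cAMP-sensing CNG channel, detected with a potential dye at ex 535/em 590. Cells were HEK293-derived (endogenous PDE-IV) at 1000 cells/well, titrated up to 22.9 uM final.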
# [15] = molecular target: Cytochrome P450 1A2 (Homo sapiens) (UniProt P05177); assay: p450-cyp1a2 (AID 410; calls by dose curve; further: potency means the concentration at half of the fitted maximal effect); settings: recombinant CYP1A2, luciferin-ME demethylation, luminescence; series mostly up to 57 µM
# Procedure, shortened: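 Luminescent demethylation readout: Luciferin-ME (100uM, equal to Km) turned over by 20nM CYP1A2 for 60 min at room temperature after NADPH regeneration addition, following 10 min compound preincubation. Normalization used 57 uM furafylline as full inhibition.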
# [16] = molecular target: Cytochrome P450 3A4 (Homo sapiens) (UniProt P08684); assay: qHTS Assay for Inhibitors and Substrates of Cytochrome P450 3A4 (AID 884); settings: recombinant CYP3A4, Luciferin-PPXE luminescence; series mostly up to 57.1 µM; further: potency means the concentration at half of the fitted maximal effect; nearly all actives have a fitted effect of over 50% in size
# Procedure, shortened: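 Luminescent readout of luciferin produced by CYP3A4 (20 nM) dealkylation of Luciferin-PPXE, 25 uM (its KM). NADPH-driven reaction ran 60 min at RT after 10 min compound preincubation; data scaled to 57 uM ketoconazole as 100% inhibition.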
# [17] = molecular target: Cytochrome P450 3A4 (Homo sapiens) (UniProt P08684); assay: qHTS Assay for Activators of Cytochrome P450 3A4 (AID 885); settings: recombinant CYP3A4, Luciferin-PPXE luminescence, 60 min; series mostly up to 57.1 µM; further: nearly all actives have a fitted effect of over 65% in size
# Procedure, shortened: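 Activators are scored by enhanced luminescence from CYP3A4 conversion of luciferin-PPXE (25uM, equal to KM) to luciferin, after 60 min at RT with an NADPH-regenerating system.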
# [18] = measured here: cell count channel max response
# [19] = measured here: lipid channel max response
# Cytochrome P450 1A2 (Homo sapiens), sequence (P05177 whole entry, looked up): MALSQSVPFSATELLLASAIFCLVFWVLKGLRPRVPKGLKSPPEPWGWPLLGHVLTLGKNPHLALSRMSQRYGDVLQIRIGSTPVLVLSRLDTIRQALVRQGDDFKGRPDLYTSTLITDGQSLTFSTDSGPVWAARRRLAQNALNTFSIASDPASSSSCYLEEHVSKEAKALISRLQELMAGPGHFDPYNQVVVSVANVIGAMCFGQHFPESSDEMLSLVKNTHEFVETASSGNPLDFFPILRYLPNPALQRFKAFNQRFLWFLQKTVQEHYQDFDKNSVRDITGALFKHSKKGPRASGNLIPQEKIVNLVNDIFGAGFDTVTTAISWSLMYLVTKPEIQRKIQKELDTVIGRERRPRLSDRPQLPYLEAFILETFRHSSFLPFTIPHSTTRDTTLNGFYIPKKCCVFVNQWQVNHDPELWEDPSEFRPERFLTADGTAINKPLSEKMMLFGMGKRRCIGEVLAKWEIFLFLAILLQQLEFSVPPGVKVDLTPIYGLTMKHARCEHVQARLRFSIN
# Glucocorticoid receptor (Homo sapiens), sequence (P04150 whole entry, looked up, the tested form may be a part): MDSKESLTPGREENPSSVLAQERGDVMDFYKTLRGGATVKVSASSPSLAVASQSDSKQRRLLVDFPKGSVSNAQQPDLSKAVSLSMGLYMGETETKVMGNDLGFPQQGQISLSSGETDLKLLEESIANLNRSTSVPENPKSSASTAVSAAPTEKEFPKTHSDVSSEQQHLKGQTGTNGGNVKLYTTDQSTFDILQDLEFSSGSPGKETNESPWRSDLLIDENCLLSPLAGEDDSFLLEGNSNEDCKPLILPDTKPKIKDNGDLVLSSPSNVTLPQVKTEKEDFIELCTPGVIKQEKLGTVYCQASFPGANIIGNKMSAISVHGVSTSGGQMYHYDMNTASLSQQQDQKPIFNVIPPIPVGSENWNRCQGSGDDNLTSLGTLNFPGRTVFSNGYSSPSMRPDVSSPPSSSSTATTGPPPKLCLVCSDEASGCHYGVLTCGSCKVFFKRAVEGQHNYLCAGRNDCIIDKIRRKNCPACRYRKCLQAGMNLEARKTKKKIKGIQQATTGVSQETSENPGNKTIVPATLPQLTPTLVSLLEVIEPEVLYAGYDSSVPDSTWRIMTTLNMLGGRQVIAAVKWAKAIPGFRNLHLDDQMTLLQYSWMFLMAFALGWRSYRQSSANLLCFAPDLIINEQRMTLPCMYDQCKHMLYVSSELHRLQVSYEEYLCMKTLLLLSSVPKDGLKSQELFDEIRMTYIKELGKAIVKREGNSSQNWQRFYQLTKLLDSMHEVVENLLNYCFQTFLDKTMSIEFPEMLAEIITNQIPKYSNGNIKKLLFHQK
# Cytochrome P450 3A4 (Homo sapiens), sequence (P08684 whole entry, looked up): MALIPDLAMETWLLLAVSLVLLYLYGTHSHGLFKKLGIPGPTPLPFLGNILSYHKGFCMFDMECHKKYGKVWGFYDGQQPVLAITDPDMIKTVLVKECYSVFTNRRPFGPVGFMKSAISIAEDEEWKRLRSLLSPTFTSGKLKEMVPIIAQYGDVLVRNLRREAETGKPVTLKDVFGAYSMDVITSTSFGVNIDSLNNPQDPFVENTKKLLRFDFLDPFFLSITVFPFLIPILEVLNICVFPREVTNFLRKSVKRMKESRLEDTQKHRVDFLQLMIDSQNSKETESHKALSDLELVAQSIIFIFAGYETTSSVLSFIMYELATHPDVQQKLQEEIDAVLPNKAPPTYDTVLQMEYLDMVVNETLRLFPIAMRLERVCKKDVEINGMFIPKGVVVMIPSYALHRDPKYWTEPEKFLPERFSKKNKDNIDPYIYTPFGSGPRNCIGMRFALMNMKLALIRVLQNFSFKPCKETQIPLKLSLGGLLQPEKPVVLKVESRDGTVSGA
# 3',5'-cyclic-AMP phosphodiesterase 4B (Homo sapiens), sequence (Q07343 whole entry, looked up): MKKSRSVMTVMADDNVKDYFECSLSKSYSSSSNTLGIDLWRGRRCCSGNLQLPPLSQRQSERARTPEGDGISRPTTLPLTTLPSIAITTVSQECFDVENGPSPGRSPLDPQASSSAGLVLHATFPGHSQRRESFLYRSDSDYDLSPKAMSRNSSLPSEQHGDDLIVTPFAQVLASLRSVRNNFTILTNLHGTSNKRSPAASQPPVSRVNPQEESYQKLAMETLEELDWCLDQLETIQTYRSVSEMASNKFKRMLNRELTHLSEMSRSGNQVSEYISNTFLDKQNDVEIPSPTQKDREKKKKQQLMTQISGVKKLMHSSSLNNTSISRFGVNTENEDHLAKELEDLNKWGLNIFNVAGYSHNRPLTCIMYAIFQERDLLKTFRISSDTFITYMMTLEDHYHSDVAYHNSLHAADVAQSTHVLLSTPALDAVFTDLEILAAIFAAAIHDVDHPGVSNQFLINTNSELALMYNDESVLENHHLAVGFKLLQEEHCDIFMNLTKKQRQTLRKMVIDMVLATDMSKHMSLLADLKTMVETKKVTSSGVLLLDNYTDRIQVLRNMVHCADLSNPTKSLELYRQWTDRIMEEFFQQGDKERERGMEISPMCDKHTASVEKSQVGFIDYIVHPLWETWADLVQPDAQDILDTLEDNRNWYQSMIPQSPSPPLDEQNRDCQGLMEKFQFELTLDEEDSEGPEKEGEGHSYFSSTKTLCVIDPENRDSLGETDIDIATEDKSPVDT
# Lysosomal acid glucosylceramidase (Homo sapiens), sequence (P04062 whole entry, looked up): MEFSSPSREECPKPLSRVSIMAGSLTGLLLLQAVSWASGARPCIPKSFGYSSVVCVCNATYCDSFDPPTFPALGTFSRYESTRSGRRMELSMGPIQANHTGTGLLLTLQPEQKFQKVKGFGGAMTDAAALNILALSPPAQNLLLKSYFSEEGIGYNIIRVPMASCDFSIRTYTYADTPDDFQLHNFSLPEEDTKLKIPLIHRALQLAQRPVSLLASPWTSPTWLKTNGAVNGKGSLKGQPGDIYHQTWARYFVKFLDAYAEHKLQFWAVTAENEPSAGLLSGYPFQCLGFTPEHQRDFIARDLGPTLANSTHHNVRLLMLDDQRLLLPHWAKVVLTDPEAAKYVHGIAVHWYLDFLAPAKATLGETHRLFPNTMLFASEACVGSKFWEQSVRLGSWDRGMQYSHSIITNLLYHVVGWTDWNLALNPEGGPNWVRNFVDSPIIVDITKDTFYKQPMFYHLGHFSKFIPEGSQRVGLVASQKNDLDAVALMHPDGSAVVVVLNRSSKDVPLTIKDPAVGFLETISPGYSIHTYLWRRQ
# Dual specificity protein kinase CLK4 (Homo sapiens), sequence (Q9HAZ1 whole entry, looked up): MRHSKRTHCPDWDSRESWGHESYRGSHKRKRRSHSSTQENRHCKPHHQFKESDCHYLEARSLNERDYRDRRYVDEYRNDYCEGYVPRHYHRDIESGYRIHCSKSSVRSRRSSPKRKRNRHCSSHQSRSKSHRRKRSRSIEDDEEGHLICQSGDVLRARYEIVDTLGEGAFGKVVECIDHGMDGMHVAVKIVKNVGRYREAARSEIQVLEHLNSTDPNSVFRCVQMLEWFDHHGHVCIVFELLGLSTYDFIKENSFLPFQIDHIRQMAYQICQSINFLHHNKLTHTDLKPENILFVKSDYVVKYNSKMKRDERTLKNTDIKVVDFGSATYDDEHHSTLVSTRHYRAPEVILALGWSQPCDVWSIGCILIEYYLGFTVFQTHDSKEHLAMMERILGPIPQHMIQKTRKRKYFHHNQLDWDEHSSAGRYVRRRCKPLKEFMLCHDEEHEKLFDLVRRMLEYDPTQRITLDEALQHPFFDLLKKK
# Ubiquitin carboxyl-terminal hydrolase 1 (Homo sapiens), sequence (O94782 whole entry, looked up): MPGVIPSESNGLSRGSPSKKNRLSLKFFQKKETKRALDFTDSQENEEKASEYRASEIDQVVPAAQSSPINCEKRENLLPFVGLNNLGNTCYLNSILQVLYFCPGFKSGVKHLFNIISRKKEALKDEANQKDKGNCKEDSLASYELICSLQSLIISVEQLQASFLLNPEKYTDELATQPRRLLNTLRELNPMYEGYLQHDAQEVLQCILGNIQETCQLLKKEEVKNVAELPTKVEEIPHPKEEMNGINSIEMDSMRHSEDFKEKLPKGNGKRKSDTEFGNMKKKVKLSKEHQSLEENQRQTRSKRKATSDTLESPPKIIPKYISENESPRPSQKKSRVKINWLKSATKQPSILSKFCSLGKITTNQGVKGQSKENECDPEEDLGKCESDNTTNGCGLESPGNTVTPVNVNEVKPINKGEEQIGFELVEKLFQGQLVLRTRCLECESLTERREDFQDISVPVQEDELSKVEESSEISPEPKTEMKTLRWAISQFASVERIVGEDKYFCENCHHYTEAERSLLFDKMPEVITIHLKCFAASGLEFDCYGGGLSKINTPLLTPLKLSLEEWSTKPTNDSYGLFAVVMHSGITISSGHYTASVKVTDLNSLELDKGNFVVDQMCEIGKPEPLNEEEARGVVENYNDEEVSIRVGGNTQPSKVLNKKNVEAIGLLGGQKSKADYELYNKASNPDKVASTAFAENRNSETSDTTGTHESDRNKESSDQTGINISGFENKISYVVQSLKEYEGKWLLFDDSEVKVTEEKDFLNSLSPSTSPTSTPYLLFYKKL
SMILES,Potency [1],"activity change, negative = inhibition [2]","activity change, negative = inhibition [3]","activity, negative = inhibition [4]",Potency [5],Potency [6],outcome [7],"activity change, negative = inhibition [8]","max response [8, 18]","max response [8, 19]",Potency [9],Potency [10],Potency [11],Potency [12],Potency [13],Potency [14],Potency [15],Potency [16],Potency [17]
CN(C)c1ncc2nc(-c3cn(C)c4ccccc34)c(=O)n(C[C@H]3CCCO3)c2n1,> 11.4 µM (inactive),-23.8% (inactive),3.82% (inactive),-10.1% (inactive),> 9.22 µM (inactive),> 46 µM (inactive),inactive,6.78% (inactive),5.1%,8.36%,inactive,inactive,inactive,inactive,inactive,,,,
COc1ccccc1-c1nccc(NC2CCNCC2)n1,> 11.4 µM (inactive),3.56% (inactive),5.88% (inactive),27.9% (inactive),> 46 µM (inactive),> 46 µM (inactive),inactive,2.87% (inactive),7.38%,8.77%,inactive,inactive,inactive,inactive,inactive,inactive,,,
c1ccc(CNc2cc(-c3cccnc3)ncn2)cc1,> 11.4 µM (inactive),1.27% (inactive),15.4% (inactive),14.9% (inactive),> 46 µM (inactive),> 46 µM (inactive),inactive,7.56% (inactive),11.5%,21.7%,10 µM (active),4.47 µM (active),5.01 µM (active),inactive,inactive,,,,
CN(Cc1ccco1)c1ncncc1-c1cccc(C#N)c1,> 11.4 µM (inactive),21.3% (inactive),,7.25% (inactive),> 46 µM (inactive),> 46 µM (inactive),inactive,5.47% (inactive),14.4%,17.8%,inactive,inactive,inactive,inactive,inactive,inactive,12.6 µM (active),7.94 µM (active),inactive
CN(C)c1ncc2nc(-c3ccc(F)cc3)c(=O)n(C[C@H]3CCCO3)c2n1,> 11.4 µM (inactive),26.6% (inactive),26.7% (inactive),,> 9.22 µM (inactive),,inactive,-2.2% (inactive),12.6%,6.86%,inactive,inactive,inactive,inactive,inactive,inactive,2.51 µM (active),,
O=c1c(-c2cccs2)nc2cnc(N3CCOCC3)nc2n1Cc1ccc(F)cc1,> 11.4 µM (inactive),27.4% (inactive),27.2% (inactive),,> 9.22 µM (inactive),> 46 µM (inactive),inactive,-2.08% (inactive),18.9%,13.5%,inactive,inactive,inactive,inactive,inactive,inactive,20 µM (active),,inactive
COc1ccc(Oc2ncc3nc(C)c(=O)n(Cc4cccc(OC)c4)c3n2)cc1,> 11.4 µM (inactive),-16% (inactive),6.92% (inactive),-8.96% (inactive),> 9.22 µM (inactive),> 46 µM (inactive),inactive,4.03% (inactive),6.56%,8.3%,inactive,inactive,inactive,inactive,inactive,,,,
CCNc1ncc2nc(-c3ccc(Cl)cc3)c(=O)n(CCC#N)c2n1,> 11.4 µM (inactive),8.5% (inactive),-14.8% (inactive),14.5% (inactive),> 9.22 µM (inactive),> 46 µM (inactive),inactive,8.4% (inactive),15.3%,24.2%,inactive,inactive,inactive,inactive,inactive,inactive,,,
Cn1cc(-c2nc3cnc(Oc4ccccc4)nc3n(C3CC3)c2=O)c2ccccc21,> 11.4 µM (inactive),13.1% (inactive),9.34% (inactive),,> 9.22 µM (inactive),> 46 µM (inactive),inactive,1.27% (inactive),1.6%,0.0554%,inactive,inactive,inactive,inactive,inactive,inactive,5.01 µM (active),,inactive
O=c1c(CCc2ccccc2)nc2cnc(N3CCOCC3)nc2n1Cc1cccs1,> 11.4 µM (inactive),-2.34% (inactive),-3.56% (inactive),2.46% (inactive),> 9.22 µM (inactive),> 46 µM (inactive),inactive,8.99% (inactive),7.22%,18.4%,inactive,inactive,inactive,inactive,inactive,,,,
CN(C)c1ncnc2ccc(-c3cccnc3)cc12,> 11.4 µM (inactive),-15% (inactive),,9.76% (inactive),> 46 µM (inactive),> 46 µM (inactive),inactive,3.37% (inactive),4.52%,7.15%,7.94 µM (active),7.08 µM (active),12.6 µM (active),inactive,inactive,inactive,0.2 µM (active),,inactive
Cc1ccccc1-c1cc(N2CCN(C)CC2)ncn1,> 11.4 µM (inactive),-0.925% (inactive),-7.69% (inactive),-0.251% (inactive),> 46 µM (inactive),> 46 µM (inactive),inactive,-4.37% (inactive),3.49%,-4.04%,inactive,inactive,inactive,inactive,inactive,inactive,,,
